# A number with no mark means an inactive call.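 Rule for the calls: active = log2 fold change beyond 2 SD from the library mean after excluding viability outliers; inactive = within 2 SD.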
# Target: PARP1 L713F-nLuc biosensor (HCT116) (UniProt P09874)
# Test: PARP1 L713F-nLuc/akaLuc ratio relative to DMSO control (biosensor stabilization) (fold change); higher = more PARP1 biosensor stabilization (target engagement / stabilizer), active = hit call of the paper
# Details: stock concentration (mM; final µM = stock mM x 1): 10; 24 h
# Chain of PARP1 L713F-nLuc biosensor (HCT116) (P09874 whole entry L713F, looked up): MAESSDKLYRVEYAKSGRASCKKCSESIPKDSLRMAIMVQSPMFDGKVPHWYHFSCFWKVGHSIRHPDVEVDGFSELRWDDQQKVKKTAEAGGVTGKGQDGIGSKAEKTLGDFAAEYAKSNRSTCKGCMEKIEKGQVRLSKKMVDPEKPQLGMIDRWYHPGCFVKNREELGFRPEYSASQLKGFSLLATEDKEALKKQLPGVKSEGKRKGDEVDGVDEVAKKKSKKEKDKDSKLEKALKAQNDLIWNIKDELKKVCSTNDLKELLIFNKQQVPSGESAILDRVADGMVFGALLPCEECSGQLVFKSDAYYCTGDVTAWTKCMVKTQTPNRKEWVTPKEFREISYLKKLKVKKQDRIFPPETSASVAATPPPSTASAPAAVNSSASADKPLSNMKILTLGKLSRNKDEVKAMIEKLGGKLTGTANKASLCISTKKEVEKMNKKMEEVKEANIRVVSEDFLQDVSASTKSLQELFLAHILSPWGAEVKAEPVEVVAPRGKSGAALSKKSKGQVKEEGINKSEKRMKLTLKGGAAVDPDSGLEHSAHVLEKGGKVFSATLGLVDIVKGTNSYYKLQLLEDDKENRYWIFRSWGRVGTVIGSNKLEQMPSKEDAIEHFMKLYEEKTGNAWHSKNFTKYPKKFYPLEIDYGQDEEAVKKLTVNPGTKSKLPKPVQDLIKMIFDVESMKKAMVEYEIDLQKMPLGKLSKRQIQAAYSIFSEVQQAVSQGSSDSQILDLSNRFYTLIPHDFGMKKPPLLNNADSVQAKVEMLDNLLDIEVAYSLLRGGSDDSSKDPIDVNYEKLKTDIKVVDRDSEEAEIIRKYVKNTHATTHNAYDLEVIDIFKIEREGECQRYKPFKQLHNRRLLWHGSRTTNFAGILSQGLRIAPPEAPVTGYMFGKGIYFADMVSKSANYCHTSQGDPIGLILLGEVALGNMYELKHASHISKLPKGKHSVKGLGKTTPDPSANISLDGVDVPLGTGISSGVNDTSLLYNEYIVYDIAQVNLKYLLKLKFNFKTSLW
row,Compound,PARP1 L713F-nLuc/akaLuc ratio
1,CNC(=O)CN1CCC(Oc2cc3c(Nc4cccc(Cl)c4F)ncnc3cc2OC)CC1 [Sapitinib (AZD8931)],0.797
2,Cc1nc(N)sc1-c1ccnc(Nc2ccc(N3CCOCC3)cc2)n1,0.726
3,COc1cc2nccc(Oc3ccc(NC(=O)NC4CC4)c(Cl)c3)c2cc1C(N)=O [Lenvatinib (E7080)],0.673
4,COC(=O)c1ccc2c(c1)[nH]c1ncnc(NCCCN3CCCCC3)c12,1.02
5,NC(=O)c1cccc2[nH]c(-c3ccc(C4CCCN4)cc3F)nc12 (stereo not given),4.24 (active)
